Experimental data published in PubChem BioAssay (NCI).
About 79,000 compounds went through this panel and 15% of them were active in at least one assay; those are over-represented in the sample as a whole. Calls of active or inactive are those of the source. Rule as the data show it: active = growth inhibition above about 70%; inactive = the rest.

Key:
[1] = NCI Yeast Anticancer Drug Screen. Data for the rad52 strain (AID 147);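 also: 0% = growth of vehicle-treated control cultures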; settings: S. cerevisiae rad52 mutant growth inhibition, stronger effect = higher value
Outline: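 Genetically altered yeast (DNA damage repair defect) treated with compound; inhibition calculated relative to vehicle.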

[2] = NCI Yeast Anticancer Drug Screen. Data for the wt1 strain (AID 149);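 also: 0% = growth of vehicle-treated wt1 cultures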; settings: S. cerevisiae wt1 strain (SPY 50644) growth inhibition, stronger effect = higher value
Outline: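 Each compound is tested on wt1 yeast and the loss of growth versus vehicle gives the inhibition value.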

[3] = NCI Yeast Anticancer Drug Screen. Data for the rad50EPP+ strain (AID 151);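 also: 0% = growth of vehicle-treated control cultures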; settings: S. cerevisiae rad50 mutant strain, stronger effect = higher value
Outline: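 Strain rad50EPP+; compound exposure; % growth inhibition vs vehicle.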

[4] = NCI Yeast Anticancer Drug Screen. Data for the rad50 strain (AID 155);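 also: 0% = growth of vehicle-only cultures of the same strain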; settings: S. cerevisiae rad50 strain growth inhibition, stronger effect = higher value
Outline: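 Vehicle-treated cultures provide the reference for the growth inhibition reported for compound-exposed, repair-deficient yeast.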

[5] = NCI Yeast Anticancer Drug Screen. Data for the mec2-1 strain (AID 157); settings: S. cerevisiae mec2-1 strain, stronger effect = higher value
Outline: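 Cells of the genetically defined mec2-1 yeast strain are incubated with test compound. Inhibition of growth is calculated against vehicle-treated controls.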

[6] = NCI Yeast Anticancer Drug Screen. Data for the rad14 strain (AID 159);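 also: 0% = growth of vehicle-treated control cultures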; settings: S. cerevisiae rad14 strain growth inhibition, stronger effect = higher value
Outline: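 Inhibition of growth is reported for a repair-deficient yeast mutant following compound treatment, calculated relative to cultures that received vehicle.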

[7] = NCI Yeast Anticancer Drug Screen. Data for the sgs1 mgt1 strain (AID 161);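 also: 0% = growth of cultures given vehicle only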; settings: S. cerevisiae sgs1 mgt1 strain, stronger effect = higher value
Outline: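 Genetically altered yeast, compound exposure, growth inhibition relative to vehicle.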

[8] = NCI Yeast Anticancer Drug Screen. Data for the CLN2oe strain (AID 163);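 also: 0% = growth of vehicle-only control cultures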; settings: S. cerevisiae CLN2oe strain, stronger effect = higher value
Outline: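 Strain altered in cell-cycle control, incubated with compound; growth compared to solvent-treated controls.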

[9] = NCI Yeast Anticancer Drug Screen. Data for the cln2 rad14 strain (AID 165);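 also: 0% = growth equal to vehicle treated cultures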; settings: S. cerevisiae cln2 rad14 strain, stronger effect = higher value
Outline: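 The screen exposed genetically defined yeast (cln2 rad14) to test compounds and scored growth inhibition relative to vehicle-treated controls.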

[10] = NCI Yeast Anticancer Drug Screen. Data for the bub3 strain (AID 167); settings: S. cerevisiae bub3 mutant strain, stronger effect = higher value
Outline: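 Mutant yeast screening strain plus compound; vehicle-treated cultures serve as the 0% inhibition reference.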

[11] = NCI Yeast Anticancer Drug Screen. Data for the mlh1 strain (AID 171);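 also: 0% = growth of vehicle-treated control cultures of the same strain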; settings: S. cerevisiae mlh1 strain growth inhibition, stronger effect = higher value
Outline: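 Yeast screen: mutant strain plus compound, growth scored against vehicle control wells.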

[12] = NCI Yeast Anticancer Drug Screen. Data for the sgs1 strain (AID 173);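 also: 0% = growth of vehicle-only control cultures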; settings: S. cerevisiae sgs1 mutant, stronger effect = higher value
Outline: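 Inhibition of yeast growth served as the measure. The mutant strain was treated with each compound, and growth was normalised to cultures receiving vehicle alone.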

[13] = NCI Yeast Anticancer Drug Screen. Data for the mlh1 rad18 strain (AID 175); settings: S. cerevisiae mlh1 rad18 strain growth inhibition, stronger effect = higher value
Outline: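 Compound-treated yeast growth, normalised to vehicle controls. Strain bears defined DNA repair mutations.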

[14] = NCI Yeast Anticancer Drug Screen. Data for the rad18 strain (AID 177); settings: S. cerevisiae rad18 mutant growth inhibition, stronger effect = higher value
Outline: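 Inhibition values reflect reduced yeast growth compared with vehicle-treated controls, using a strain engineered with a DNA damage repair defect.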

[15] = NCI Yeast Anticancer Drug Screen. Data for the wt2 strain (AID 169); settings: S. cerevisiae wt2 strain growth inhibition, stronger effect = higher value
Outline: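 Steps: yeast strain treated with compound; growth recorded; inhibition calculated relative to cultures given vehicle alone.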

[16] = at 5.0 µM (retest, dose inferred, filed as 0.5)
[17] = at 50.0 µM (retest, dose inferred, filed as 5.0)

Measured: growth inhibition

Nc1ccc(CCl)cc1Cc1c(O)ccc2ccccc12
active: [3]; at 100.0 µM 74% | [5]; [17] 84% | [7]; at 50.0 µM 70.3%
inactive: [1]; at 1.2 µM 0% | [1]; at 3.7 µM 3% | [1]; at 11.0 µM 9% | [1]; at 33.0 µM 19% | [1]; at 100.0 µM 36% | [2]; at 1.2 µM -1% | [2]; at 3.7 µM 6% | [2]; at 11.0 µM 12% | [2]; at 33.0 µM 19% | [2]; at 100.0 µM 30% | [3]; at 1.2 µM 8% | [3]; at 3.7 µM 15% | [3]; at 11.0 µM 40% | [3]; at 33.0 µM 61% | [4]; at 1.2 µM 1% | [4]; at 3.7 µM 4% | [4]; [16] 6% | [4]; at 11.0 µM 8% | [4]; at 33.0 µM 13% | [4]; [17] 41% | [4]; at 50.0 µM 51.4% | [4]; at 100.0 µM 27% | [5]; at 1.2 µM 1% | [5]; at 3.7 µM 0% | [5]; [16] -6% | [5]; at 11.0 µM 6% | [5]; at 33.0 µM 13% | [5]; at 50.0 µM 37.2% | [5]; at 100.0 µM 33% | [6]; at 1.2 µM 1% | [6]; at 3.7 µM 3% | [6]; at 11.0 µM 8% | [6]; at 33.0 µM 16% | [6]; at 100.0 µM 29% | [7]; [16] 2% | [7]; [17] 64% | [8]; at 1.2 µM -3% | [8]; at 3.7 µM -7% | [8]; at 11.0 µM 3% | [8]; at 33.0 µM -1% | [8]; at 100.0 µM 34% | [9]; [16] 6% | [9]; [17] 61% | [9]; at 50.0 µM 29.3% | [10]; at 1.2 µM -4% | [10]; at 3.7 µM -2% | [10]; [16] 3% | [10]; at 11.0 µM 0% | [10]; at 33.0 µM 1% | [10]; [17] 43% | [10]; at 50.0 µM 55% | [10]; at 100.0 µM 27% | [11]; at 1.2 µM 1% | [11]; at 3.7 µM 2% | [11]; at 11.0 µM 5% | [11]; at 33.0 µM 8% | [11]; at 100.0 µM 31% | [12]; at 1.2 µM 1% | [12]; at 3.7 µM 1% | [12]; at 11.0 µM 10% | [12]; at 33.0 µM 21% | [12]; at 100.0 µM 38% | [13]; [16] 0% | [13]; [17] 61% | [13]; at 50.0 µM 66.7% | [14]; at 1.2 µM 1% | [14]; at 3.7 µM 1% | [14]; at 11.0 µM 7% | [14]; at 33.0 µM 16% | [14]; at 100.0 µM 33%

CCCCCCCCCCCCCCCCCCNC(=S)/N=C\C1=C(O)c2ccccc2C1=O
active: [4]; [17] 86% | [7]; at 50.0 µM 71% | [10]; [17] 84%
inactive: [1]; at 1.2 µM 17% | [1]; at 3.7 µM 4% | [1]; at 11.0 µM 12% | [1]; at 33.0 µM 17% | [1]; at 100.0 µM 19% | [2]; at 1.2 µM -44% | [2]; at 3.7 µM -2% | [2]; at 11.0 µM -5% | [2]; at 33.0 µM -5% | [2]; at 100.0 µM -3% | [3]; at 1.2 µM -6% | [3]; at 3.7 µM 7% | [3]; at 11.0 µM 26% | [3]; at 33.0 µM 42% | [3]; at 100.0 µM 60% | [4]; at 1.2 µM -1% | [4]; at 3.7 µM 0% | [4]; [16] 5% | [4]; at 11.0 µM 0% | [4]; at 33.0 µM 4% | [4]; at 50.0 µM 60% | [4]; at 100.0 µM 9% | [5]; at 1.2 µM -3% | [5]; at 3.7 µM -1% | [5]; [16] -16% | [5]; at 11.0 µM -5% | [5]; at 33.0 µM 2% | [5]; [17] 37% | [5]; at 50.0 µM 36.7% | [5]; at 100.0 µM 2% | [6]; at 1.2 µM 0% | [6]; at 3.7 µM 3% | [6]; at 11.0 µM 7% | [6]; at 33.0 µM 10% | [6]; at 100.0 µM 11% | [7]; [16] -13% | [7]; [17] 18% | [8]; at 1.2 µM -10% | [8]; at 3.7 µM -7% | [8]; at 11.0 µM -5% | [8]; at 33.0 µM -13% | [8]; at 100.0 µM -4% | [9]; [16] 33% | [9]; [17] -10% | [9]; at 50.0 µM 25.7% | [10]; at 1.2 µM -5% | [10]; at 3.7 µM -9% | [10]; [16] -2% | [10]; at 11.0 µM -4% | [10]; at 33.0 µM -3% | [10]; at 50.0 µM 69.7% | [10]; at 100.0 µM 52% | [15]; at 1.2 µM -2% | [15]; at 3.7 µM -2% | [15]; at 11.0 µM 1% | [15]; at 33.0 µM 13% | [15]; at 100.0 µM 36% | [12]; at 1.2 µM 0% | [12]; at 3.7 µM 6% | [12]; at 11.0 µM 13% | [12]; at 33.0 µM 15% | [12]; at 100.0 µM 30% | [13]; [16] -13% | [13]; [17] 63% | [13]; at 50.0 µM 53% | [14]; at 1.2 µM 8% | [14]; at 3.7 µM 11% | [14]; at 11.0 µM 22% | [14]; at 33.0 µM 30% | [14]; at 100.0 µM 26%

Clc1c(Cl)c(Cl)c2n[nH]nc2c1Cl
inactive: [1]; at 1.2 µM -30% | [1]; at 3.7 µM -11% | [1]; at 11.0 µM -20% | [1]; at 33.0 µM -12% | [1]; at 100.0 µM 65% | [2]; at 1.2 µM -23% | [2]; at 3.7 µM -16% | [2]; at 11.0 µM -9% | [2]; at 33.0 µM 14% | [3]; at 1.2 µM -62% | [3]; at 3.7 µM -51% | [3]; at 11.0 µM -28% | [3]; at 33.0 µM 18% | [3]; at 100.0 µM 20% | [4]; at 1.2 µM -13% | [4]; at 3.7 µM -21% | [4]; at 11.0 µM -9% | [4]; at 33.0 µM 14% | [4]; at 50.0 µM 60.1% | [5]; at 1.2 µM -6% | [5]; at 3.7 µM -20% | [5]; at 11.0 µM -21% | [5]; at 33.0 µM 9% | [5]; at 50.0 µM 54.8% | [6]; at 1.2 µM -9% | [6]; at 3.7 µM -19% | [6]; at 11.0 µM -9% | [6]; at 33.0 µM 11% | [7]; [16] -17% | [8]; at 1.2 µM -7% | [8]; at 3.7 µM -10% | [8]; at 11.0 µM 1% | [8]; at 33.0 µM 21% | [9]; [16] 57% | [9]; [17] 57% | [10]; at 1.2 µM -21% | [10]; at 3.7 µM -18% | [10]; [16] -11% | [10]; at 11.0 µM -10% | [10]; at 33.0 µM 15% | [15]; at 1.2 µM -24% | [15]; at 3.7 µM -18% | [15]; at 11.0 µM -7% | [15]; at 33.0 µM -3% | [11]; at 1.2 µM -59% | [11]; at 3.7 µM -52% | [11]; at 11.0 µM -33%
active: [2]; at 100.0 µM 87% | [4]; [16] 100% | [4]; [17] 100% | [4]; at 100.0 µM 75% | [5]; [16] 100% | [5]; [17] 100% | [5]; at 100.0 µM 82% | [6]; at 100.0 µM 94% | [7]; [17] 78% | [8]; at 100.0 µM 76% | [10]; [17] 73% | [10]; at 100.0 µM 87% | [15]; at 100.0 µM 94%
